Rows were chosen to be rich in hits. Some 1.4% of all compounds tested hit in one or more screens of this group.
PV pol inh = inhibitors of poliovirus RNA polymerase binding and polymerization. poliovirus polymerase elongation, fluorescence polarization; hits give low values. % elongation, % (compound at 16.7 µg/mL). hit rate 0.66% among 150,000; in the data active = % elongation below about 90%
Target sequence (P03300 1749-2209 limits assumed): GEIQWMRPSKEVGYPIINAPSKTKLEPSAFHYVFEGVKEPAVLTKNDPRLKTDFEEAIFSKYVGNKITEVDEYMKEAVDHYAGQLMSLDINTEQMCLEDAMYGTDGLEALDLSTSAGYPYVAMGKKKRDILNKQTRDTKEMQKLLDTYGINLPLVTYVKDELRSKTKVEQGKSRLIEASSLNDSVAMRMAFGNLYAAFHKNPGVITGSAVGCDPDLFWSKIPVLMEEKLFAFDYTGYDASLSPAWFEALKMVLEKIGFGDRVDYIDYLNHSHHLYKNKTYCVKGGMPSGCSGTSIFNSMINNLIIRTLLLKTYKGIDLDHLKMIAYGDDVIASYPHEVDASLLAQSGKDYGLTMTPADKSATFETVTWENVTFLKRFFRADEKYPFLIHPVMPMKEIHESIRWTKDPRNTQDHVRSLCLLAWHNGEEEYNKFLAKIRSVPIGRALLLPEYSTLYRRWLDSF
Mtb MenB inh = inhibitors of Mycobacterium tuberculosis MenB enzyme | P9WNP5 | inhibition, % (test concentration not listed) | hit rate 0.43% among 100,000 | MenB enzyme assay, absorbance read-out; in the data active = inhibition above about 21%, passing the limit was not always enough
Mtb MbtI inh = MbtI salicylate synthase inhibition; P9WFX0; purified MbtI enzyme, fluorescence intensity read-out; inhibition, % (no concentration beside the values); hit rate 0.89% among 100,000; in the data active = inhibition mostly above about 56%, no sharp cut-off; inactive = mostly below about 77%
An asterisk follows results filed as active; i = inactive; nt = not tested or not shown.

SMILES	PV pol inh	Mtb MenB inh	Mtb MbtI inh
Cc1ccc(C(=O)Nc2nncs2)cc1	101	26*	16
N#Cc1ccc(NC(=O)COC(=O)CSc2ccccc2)cc1	106	-19	0
Cc1ccnc(SCC(=O)C(C)(C)C)n1	102	nt	-8
CCN1CCN(CC2CCCCC2)CC1	100	34*	8
CCN(CC)C(=O)COc1cccc2ccccc12	99	-18	10
CN1N=C(c2ccc3c(c2)OCCO3)CCC1=O	100	-17	8
O=C(c1ccc(F)cc1)N1c2ccccc2C=Cc2ccccc21	103	2	6
CCOC(=O)c1cnc2cc(-c3ccc(I)cc3)[nH]n2c1=O	98	8	22
Nc1c(Nc2ccc(C(=O)O)cc2)c2ccccc2oc1=O	nt	nt	15
CSc1nc(NCCOC(=O)c2ccco2)c(C#N)c(-c2ccc(C(C)(C)C)cc2)n1	101	11	16
Cc1cccn2c(=O)c(/C=N/O)c(Nc3ccc(Cl)cc3)nc12	100	0	3
O=C(c1c[nH]c(=O)[nH]c1=O)N1CCc2ccccc2C1	102	-14	-10
CS(=O)(=O)Nc1ccccc1C(=O)OCC(=O)Nc1ccccc1C(F)(F)F	100	-9	-21
CN1C(=O)C(=Cc2cccs2)C(=O)N(C)C1=S	103	-9	16
N#CC(C#N)=Cc1cn(CC(=O)N2CCOCC2)c2ccccc12	102	-84	6
O=C(Oc1ccccc1-c1nnco1)c1ccc(C(F)(F)F)cc1	105	-80	-104
O=S(=O)(c1ccccc1)c1nc(-c2cccs2)oc1NCc1ccccc1	104	-35	-6
COc1ccc2c(c1)-c1nc(/N=C/c3ccc(C)o3)sc1CC2	97	-49	82*
Cc1csc2ncnc(N3CCN(C(=S)NCC4CC4)CC3)c12	88*	-5	36
N#Cc1ccc(CSc2nnnn2C2CC2)cc1	35*	-18	-9
CCCCN(C)C(=O)C1CCC(CNS(=O)(=O)c2ccc3c(c2)CC(C)N3C(C)=O)CC1 (stereo not given)	15*	nt	nt
CCN1CCCc2cc(O)ccc21	nt	nt	98*
Cc1cc(C2=Nn3cc(-c4ccccc4)nc3SC2)c(C)n1CC1CCCO1 (stereo not given)	89	-12	2
O=C(NC(=S)NNc1nc2ccccc2s1)c1ccco1	103	-85	1
Cc1onc(-c2ccccc2)c1C(=O)OCc1cc(=O)n2cc(Br)ccc2n1	99	8	-1
SMILES	PV pol inh	Mtb MenB inh	Mtb MbtI inh
Fc1cccc(CN2CCN(C(=S)NCc3ccco3)CC2)c1	101	-25	24
Cc1sc2cc(-[n+]3ccc(O)cc3)ccc2[n+]1-c1ccccc1	100	nt	95*
N#CSCC(=O)N1c2ccccc2CCc2ccccc21	100	33*	21
Oc1[nH]c2ccccc2c1C=Nc1ccc(Br)cc1	94	-8	2
CC(C=C1C(=O)NC(=O)NC1=O)c1ccccc1 (stereo not given)	104	-3	-10
CC1=C(C)C(=O)C(NCc2ccccn2)=CC1=O	66*	-2	8
CCOc1ccccc1NC(=O)c1ccc(C(=O)Nc2ccccc2OCC)cc1	108	nt	nt
CCOC(=O)c1c(N2C(=O)C=CC2=O)sc(C)c1-c1ccccc1	108	-14	77*
CCOc1ccc2nc(Cl)c(CN(Cc3ccco3)C(=O)C3CC3)cc2c1	100	i	17
O=c1[nH]c(NCCO)c(I)c(=O)[nH]1	nt	nt	68*
Oc1ccccc1-c1nc(/C=C/c2ccccc2Cl)no1	41*	nt	nt
CCn1cc(C(=O)N2CCN(c3ccccc3)CC2)c(=O)c2cc(S(=O)(=O)N(C)C3CCCCC3)ccc21	68*	nt	nt
CC1(C)CC(=O)C=C(NCc2ccco2)C1	102	-17	12
CCSc1nc2c(c(=O)[nH]c(=O)n2C)n1CC	98	-1	98*
O=C(CSc1nnc(C23CC4CC(CC(C4)C2)C3)o1)NCCOc1ccccc1	100	4	-5
COC(=O)c1cc2cccc(OC)c2oc1=O	101	15	10
Cc1ccc(S(=O)(=O)N=C2C=CC(=NS(=O)(=O)N(C)C)C=C2)cc1	104	-19	97
COC(=O)CSC1=C(C#N)C(c2ccco2)C(C(=O)Nc2ccccc2)=C(C)N1 (stereo not given)	104	-1	-20
O=c1c(O)c(-c2ccc(F)c(Oc3ccccc3)c2)oc2ccccc12	108	-24	nt
O=C1c2ccccc2CC1Sc1nnc(-c2ccco2)c(-c2ccco2)n1 (stereo not given)	99	5	97*
S=C(NC1CCCCC1)Sc1ccc(Cl)cc1	94	-16	56*
O=C(Nc1ccc(Br)cc1)c1ccc2c3c(onc13)-c1ccccc1C2=O	100	24	-3
COc1ccc(Nc2nc(N)nc(CSC(=S)N3CCOCC3)n2)cc1	103	-19	-3
CCOc1ccc(/C=C/C(=O)Nc2sc3c(c2C(=O)OC)CCCC3)cc1	106	nt	nt
